ChEMBL document CHEMBL3988442, “University of Dundee, Small-Polar-MMV Screening Library” (2021)
For some assays here: Entries with a potency or affinity are not part of this list.

How the values were obtained:
Set-up in all cases: scale not given: direction of the effect not stated beside the values
[1] = molecular target: Protein translocase subunit SecA (Escherichia coli (strain K12)) (UniProt P10408); assay: Assay to Identify E. coli SecA ATPase Inhibitors; assay type: functional; conditions: 30 µM
[2] = molecular target: T1, Ubiquitin-activating enzyme e1, putative (Leishmania donovani (strain BPK282A1)) (UniProt E9BSI1); assay: Leishmania donovani Ubiquitin Activating Enzyme (LdE1); assay type: functional; conditions: 30 µM
T1 sequence (whole entry): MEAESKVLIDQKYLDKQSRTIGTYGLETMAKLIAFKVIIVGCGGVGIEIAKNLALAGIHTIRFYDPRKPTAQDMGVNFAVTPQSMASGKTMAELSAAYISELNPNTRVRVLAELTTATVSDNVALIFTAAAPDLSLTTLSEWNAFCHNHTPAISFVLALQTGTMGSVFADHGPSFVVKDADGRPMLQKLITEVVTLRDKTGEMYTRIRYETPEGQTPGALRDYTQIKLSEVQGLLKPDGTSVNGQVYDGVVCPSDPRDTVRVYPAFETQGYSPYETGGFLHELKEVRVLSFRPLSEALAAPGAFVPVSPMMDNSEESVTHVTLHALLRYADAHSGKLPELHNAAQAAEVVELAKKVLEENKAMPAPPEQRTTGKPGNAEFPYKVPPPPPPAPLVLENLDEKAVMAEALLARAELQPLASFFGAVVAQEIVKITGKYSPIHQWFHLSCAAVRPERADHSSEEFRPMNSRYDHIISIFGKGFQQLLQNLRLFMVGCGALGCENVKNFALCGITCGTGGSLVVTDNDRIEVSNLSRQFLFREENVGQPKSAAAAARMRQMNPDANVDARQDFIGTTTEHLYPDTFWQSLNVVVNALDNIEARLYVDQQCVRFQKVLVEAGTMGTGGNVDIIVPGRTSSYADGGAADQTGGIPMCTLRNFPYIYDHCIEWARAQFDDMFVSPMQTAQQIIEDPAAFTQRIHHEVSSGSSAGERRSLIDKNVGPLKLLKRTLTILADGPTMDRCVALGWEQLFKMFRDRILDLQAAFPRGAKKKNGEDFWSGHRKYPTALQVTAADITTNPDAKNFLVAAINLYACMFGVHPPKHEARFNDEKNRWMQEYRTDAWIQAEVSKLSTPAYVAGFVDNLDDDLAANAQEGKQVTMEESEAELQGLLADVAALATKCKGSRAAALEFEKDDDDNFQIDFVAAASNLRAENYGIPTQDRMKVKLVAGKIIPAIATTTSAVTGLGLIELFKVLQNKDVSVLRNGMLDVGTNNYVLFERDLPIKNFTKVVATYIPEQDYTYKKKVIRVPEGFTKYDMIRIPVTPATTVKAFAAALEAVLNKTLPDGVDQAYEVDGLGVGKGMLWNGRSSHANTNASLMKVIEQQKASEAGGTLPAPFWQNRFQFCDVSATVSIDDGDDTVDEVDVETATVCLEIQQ

[3] = molecular target: Sialic acid-binding Ig-like lectin 9 (Homo sapiens) (UniProt Q9Y336); assay: Hs-Siglec9 ALPHAscreen SOP 20170721; conditions: 10 µM
Trypanosoma cruzi = assay: Trypanosoma cruzi phosphomannomutase and mannose-1-phosphate guanylyltransferase assay; assay type: functional; conditions: 10 µM
[4] = molecular target: T2, Arginase-2, mitochondrial (Homo sapiens) (UniProt P78540); assay: in vitro enzyme assay to detect the production of urea directly proportional to the activity of Arginase II; assay type: functional; conditions: 33.3 µM; note: in the data most compounds retested in dose-response had high values
T2 sequence (whole entry): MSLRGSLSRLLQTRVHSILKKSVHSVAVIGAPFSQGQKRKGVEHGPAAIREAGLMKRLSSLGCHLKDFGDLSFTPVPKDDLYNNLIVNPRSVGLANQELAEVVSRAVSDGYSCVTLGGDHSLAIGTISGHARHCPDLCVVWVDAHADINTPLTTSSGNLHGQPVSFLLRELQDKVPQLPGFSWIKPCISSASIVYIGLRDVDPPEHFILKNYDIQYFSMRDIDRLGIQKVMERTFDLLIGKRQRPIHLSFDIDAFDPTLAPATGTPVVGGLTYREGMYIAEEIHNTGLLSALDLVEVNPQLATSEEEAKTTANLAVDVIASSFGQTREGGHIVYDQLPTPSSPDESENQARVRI

[5] = molecular target: T3, Proteasome subunit beta (Trypanosoma cruzi) (UniProt O96673); assay: Trypanosoma cruzi proteasome chymotrypsin-like activity (TcProtChymo) assay.; note: in the data most compounds retested in dose-response had high values; assay type: functional; conditions: 9.37 µM
T3 sequence (whole entry): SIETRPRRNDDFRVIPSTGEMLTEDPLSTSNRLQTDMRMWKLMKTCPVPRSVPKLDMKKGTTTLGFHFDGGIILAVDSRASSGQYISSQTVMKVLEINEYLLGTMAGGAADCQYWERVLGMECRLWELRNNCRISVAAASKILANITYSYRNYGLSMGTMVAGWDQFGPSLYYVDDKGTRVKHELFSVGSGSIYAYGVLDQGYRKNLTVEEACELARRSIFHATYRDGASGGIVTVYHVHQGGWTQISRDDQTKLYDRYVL

Homo sapiens = organism: Homo sapiens; assay: To identify inhibition of the IFN signalling (Jak-Stat) pathway via expression of an eGFP reporter gene under the control of an IFN-stimulated response element (ISRE) containing MxA promoter.; assay type: functional; conditions: 30 µM
[6] = molecular target: T4, Tyrosyl-tRNA synthetase, putative (Trypanosoma cruzi (strain CL Brener)) (UniProt Q4DSP6); assay: Trypanosoma cruzi tyrosyl tRNA synthetase (TcYRS) _High Tyrosine SOP; assay type: functional; conditions: 30 µM; note: in the data most compounds retested in dose-response had high values
T4 sequence (whole entry): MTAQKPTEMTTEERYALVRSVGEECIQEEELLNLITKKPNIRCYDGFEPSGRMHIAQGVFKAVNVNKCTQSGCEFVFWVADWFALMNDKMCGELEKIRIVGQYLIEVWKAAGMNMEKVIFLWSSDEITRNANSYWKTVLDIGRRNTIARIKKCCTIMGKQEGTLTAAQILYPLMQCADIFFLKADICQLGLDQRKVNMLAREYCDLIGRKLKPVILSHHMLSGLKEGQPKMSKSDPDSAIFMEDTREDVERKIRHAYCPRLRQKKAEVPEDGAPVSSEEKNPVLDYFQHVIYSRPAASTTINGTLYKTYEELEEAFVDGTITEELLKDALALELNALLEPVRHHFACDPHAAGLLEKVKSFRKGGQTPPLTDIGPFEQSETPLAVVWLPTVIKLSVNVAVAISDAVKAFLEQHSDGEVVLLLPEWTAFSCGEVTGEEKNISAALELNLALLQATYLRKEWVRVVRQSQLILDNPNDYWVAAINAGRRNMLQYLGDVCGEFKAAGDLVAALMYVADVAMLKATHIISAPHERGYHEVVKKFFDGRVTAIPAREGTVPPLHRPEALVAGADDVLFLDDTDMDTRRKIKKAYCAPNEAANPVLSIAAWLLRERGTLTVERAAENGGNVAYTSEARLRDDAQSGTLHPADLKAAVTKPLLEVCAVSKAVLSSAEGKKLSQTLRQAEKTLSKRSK

[7] = molecular target: T4, Tyrosyl-tRNA synthetase, putative (Trypanosoma cruzi (strain CL Brener)); assay: Trypanosoma cruzi tyrosyl tRNA synthetase (TcYRS) SOP; assay type: functional; conditions: 30 µM
[8] = molecular target: Chromo domain-containing protein 1 (Saccharomyces cerevisiae (strain ATCC 204508 / S288c) (Baker's yeast)) (UniProt P32657); assay: ScCHD-1 Enzyme Inhibition Assay; assay type: functional; conditions: 30 µM; note: in the data most compounds retested in dose-response had high values
Chromo domain-containing protein 1 (Saccharomyces cerevisiae (strain ATCC 204508 / S288c) (Baker's yeast)), sequence (P32657 whole entry, the tested form may be a part): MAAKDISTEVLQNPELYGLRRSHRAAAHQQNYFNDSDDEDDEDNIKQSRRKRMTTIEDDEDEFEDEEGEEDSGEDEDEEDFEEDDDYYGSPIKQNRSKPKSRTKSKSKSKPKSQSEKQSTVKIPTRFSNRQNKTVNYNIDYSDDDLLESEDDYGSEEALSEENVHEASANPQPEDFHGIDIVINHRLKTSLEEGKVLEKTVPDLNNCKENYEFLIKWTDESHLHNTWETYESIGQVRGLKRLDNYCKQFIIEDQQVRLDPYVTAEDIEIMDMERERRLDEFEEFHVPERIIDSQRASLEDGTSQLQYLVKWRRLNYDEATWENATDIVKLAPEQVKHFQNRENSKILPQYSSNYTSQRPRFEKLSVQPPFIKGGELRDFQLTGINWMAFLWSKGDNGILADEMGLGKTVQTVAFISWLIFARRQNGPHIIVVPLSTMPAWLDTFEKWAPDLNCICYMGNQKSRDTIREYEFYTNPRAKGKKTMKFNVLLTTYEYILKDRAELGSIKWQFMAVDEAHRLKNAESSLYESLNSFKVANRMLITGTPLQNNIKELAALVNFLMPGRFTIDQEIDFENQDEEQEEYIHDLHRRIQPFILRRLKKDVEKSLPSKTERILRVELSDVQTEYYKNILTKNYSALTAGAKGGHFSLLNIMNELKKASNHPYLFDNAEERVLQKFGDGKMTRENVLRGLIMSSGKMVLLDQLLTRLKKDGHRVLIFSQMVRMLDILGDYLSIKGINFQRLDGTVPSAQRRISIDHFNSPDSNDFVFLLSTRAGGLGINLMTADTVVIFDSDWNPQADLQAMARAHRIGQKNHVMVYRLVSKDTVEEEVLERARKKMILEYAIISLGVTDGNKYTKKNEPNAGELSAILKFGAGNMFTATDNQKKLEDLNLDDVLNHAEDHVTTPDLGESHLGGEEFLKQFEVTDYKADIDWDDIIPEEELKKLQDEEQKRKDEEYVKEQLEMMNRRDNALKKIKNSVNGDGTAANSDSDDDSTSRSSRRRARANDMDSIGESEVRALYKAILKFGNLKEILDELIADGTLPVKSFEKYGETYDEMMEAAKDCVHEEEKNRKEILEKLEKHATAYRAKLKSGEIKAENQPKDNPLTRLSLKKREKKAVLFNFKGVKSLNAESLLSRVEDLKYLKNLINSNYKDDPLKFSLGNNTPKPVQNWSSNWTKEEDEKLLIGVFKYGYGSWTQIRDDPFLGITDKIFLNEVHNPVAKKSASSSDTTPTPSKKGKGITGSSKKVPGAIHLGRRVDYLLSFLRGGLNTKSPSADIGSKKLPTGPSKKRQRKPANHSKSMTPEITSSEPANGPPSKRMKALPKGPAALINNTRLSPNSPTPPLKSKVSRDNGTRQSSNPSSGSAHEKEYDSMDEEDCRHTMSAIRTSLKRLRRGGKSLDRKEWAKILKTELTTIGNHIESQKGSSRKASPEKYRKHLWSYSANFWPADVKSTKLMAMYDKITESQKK

Protein translocase subunit SecA (Escherichia coli (strain K12)), sequence (P10408 whole entry): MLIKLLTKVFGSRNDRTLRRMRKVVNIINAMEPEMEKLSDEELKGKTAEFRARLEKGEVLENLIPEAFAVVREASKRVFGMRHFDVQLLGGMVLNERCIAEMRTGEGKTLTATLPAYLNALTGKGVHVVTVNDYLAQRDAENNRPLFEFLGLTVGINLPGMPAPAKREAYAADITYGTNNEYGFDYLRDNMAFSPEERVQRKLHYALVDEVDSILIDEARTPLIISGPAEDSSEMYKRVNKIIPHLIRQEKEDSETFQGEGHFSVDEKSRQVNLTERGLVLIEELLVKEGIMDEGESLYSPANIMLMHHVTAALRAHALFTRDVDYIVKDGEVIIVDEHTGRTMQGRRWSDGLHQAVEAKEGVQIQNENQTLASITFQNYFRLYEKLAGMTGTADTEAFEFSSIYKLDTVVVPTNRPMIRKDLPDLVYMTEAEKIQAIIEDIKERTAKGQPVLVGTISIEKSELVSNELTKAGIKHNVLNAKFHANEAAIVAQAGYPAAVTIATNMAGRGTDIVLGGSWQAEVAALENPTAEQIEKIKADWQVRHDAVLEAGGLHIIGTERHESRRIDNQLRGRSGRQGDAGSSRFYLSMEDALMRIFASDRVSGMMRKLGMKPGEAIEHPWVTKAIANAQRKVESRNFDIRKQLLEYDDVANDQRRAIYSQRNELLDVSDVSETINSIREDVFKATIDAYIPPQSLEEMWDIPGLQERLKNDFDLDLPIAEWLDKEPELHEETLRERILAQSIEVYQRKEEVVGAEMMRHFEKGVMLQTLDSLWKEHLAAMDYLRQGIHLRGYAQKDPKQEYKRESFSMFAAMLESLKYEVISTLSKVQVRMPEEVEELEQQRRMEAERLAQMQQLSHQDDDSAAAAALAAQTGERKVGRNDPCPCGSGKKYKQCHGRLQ
Sialic acid-binding Ig-like lectin 9 (Homo sapiens), sequence (Q9Y336 whole entry): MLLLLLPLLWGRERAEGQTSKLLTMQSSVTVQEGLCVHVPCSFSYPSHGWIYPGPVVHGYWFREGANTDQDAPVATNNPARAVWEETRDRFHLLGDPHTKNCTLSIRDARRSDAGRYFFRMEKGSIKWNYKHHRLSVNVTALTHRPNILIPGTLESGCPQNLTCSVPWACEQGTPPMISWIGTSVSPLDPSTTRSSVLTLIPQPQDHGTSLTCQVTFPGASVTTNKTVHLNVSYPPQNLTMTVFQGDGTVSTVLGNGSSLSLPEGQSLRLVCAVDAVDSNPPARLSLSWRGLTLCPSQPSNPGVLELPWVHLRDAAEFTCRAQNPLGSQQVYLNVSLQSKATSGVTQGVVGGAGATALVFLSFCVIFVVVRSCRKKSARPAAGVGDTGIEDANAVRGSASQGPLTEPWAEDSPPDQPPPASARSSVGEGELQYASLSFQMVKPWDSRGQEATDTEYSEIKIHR

| SMILES | Percent Effect [1] [%] | Percent Effect [2] [%] | Percent Effect [3] [%] | Percent Effect (Trypanosoma cruzi) [%] | Percent Effect [4] [%] | Percent Effect [5] [%] | Percent Effect (Homo sapiens) [%] | Percent Effect [6] [%] | Percent Effect [7] [%] | Percent Effect [8] [%] |
| --- | --- | --- | --- | --- | --- | --- | --- | --- | --- | --- |
| CCN(CC1CCOC1)C(=O)Nc1ccc(N2CCCC2)nc1 (stereo not given) | -6.5 | 12.8 | -1.33 | 5.35 | 2.87 | 14.2 | 10.2 | 7.18 | 18.1 | -10.3 |
| CS(=O)(=O)N1CCC2(CC1)CC(CC(=O)NC1CC1)c1ccccc12 (stereo not given) | -4.87 | 9.09 | 1.58 | 2.04 | -3.24 | 15.4 | -6.07 | 4.74 | 10.3 | 0.815 |
| CCn1ccnc1CN1CCC(CCC(=O)Nc2ccccc2Cl)CC1 | -1.09 | 5.41 | 7.23 | 6.89 | 12.2 | -1.37 | 10.8 | 1.6 | 7.32 | 83.4 |
| Cn1c(C2CC2)nc2c1CCN(CCS(=O)(=O)c1ccccc1)C2 | -3.66 | -5.33 | 1.61 | 5.22 | 0 | -2.46 | 3.62 | 0.526 | 0 | -4.67 |
| CCN1C(=O)CCCC12CCCN(C(=O)c1cnccn1)C2 (stereo not given) | -2.55 | 3.9 | 1.16 | -0.75 | -2.28 | 2.49 | 14.1 | 2.9 | 7.5 | -6.78 |
| Cc1ccc(C(=O)N2CCC3(CC2)CCN(CCN(C)C)C3=O)cn1 | -3.6 | 6.49 | -4.15 | -1.31 | -0.457 | 6.44 | 11.3 | 7.73 | 7.5 | -6.63 |
| COCCO[C@H]1CCN(C(=O)c2cc(C)on2)[C@H]1Cc1ccccc1 | -2.31 | 11.7 | 3.34 | -1.88 | -0.913 | 7.47 | 18.8 | 7.73 | 10 | -5.82 |
| Cc1noc(C)c1CN(C)CCC(=O)N1CCc2sccc2C1 | -4.9 | 0 | 7.48 | -1 | 0.444 | 8.74 | 17.8 | 4.74 | 5.13 | -7.86 |
| COC(=O)C1CCN(C(=O)c2ccc(N(C)S(C)(=O)=O)c(C)c2)CC1 | -3.72 | -2.7 | -4.09 | -31.3 | -1.75 | 13.7 | -11.3 | 2.66 | 2.44 | 3.29 |
| CCN(Cc1cccc2c1OCO2)C(=O)Nc1ccncc1 | -0.455 | -2.6 | 12.1 | -2.8 | -2.25 | 2.81 | 34.4 | 0.98 | 0 | 5.59 |
| CC1CCN(C(=O)c2cccc3ncccc23)CC1 | -2.07 | -5.33 | 1.04 | -1.21 | -1.33 | 3.48 | 19 | 4.74 | 7.69 | 1.83 |
| CCc1ccc(S(=O)(=O)N2CCC3(CC(C(=O)NC)=NO3)C2)cc1 (stereo not given) | -3.25 | 1.3 | 3.29 | 5.36 | -4.05 | 4.68 | -7.8 | 1.58 | 5.13 | 0.139 |
| Cc1ccccc1-c1cc(C(=O)NCCN2CCCS2(=O)=O)[nH]n1 | -1.9 | 12.8 | -10.8 | 9.3 | -2.05 | 5.72 | 4.69 | 5.26 | 20.5 | -1.78 |
| Cc1nc(CN2CCC(N(C)Cc3noc(C4CC4)n3)C2)oc1C (stereo not given) | 0.865 | 18.2 | 0.312 | 1.31 | 0.205 | 18.8 | 12.6 | 12.8 | 28.2 | -10.9 |
